In PubChem BioAssay AID1903 (Southern Research Specialized Biocontainment Screening …, 2009):
Where “and” joins values, the source holds several entries; their conditions need not be identical. Equal values may be shown once. Hit rate of the full screen: of about 310,000 compounds, about 1,200 (0.39%) were called active. No rule for the calls is given here. A selection follows. Potency and affinity values are given separately.

Target: Large T antigen (Simian virus 40) (UniProt P03070)
Assay: SV40 large T antigen inhibitors, biochemical (AID 1903)
Settings: SV40 large T antigen ATPase/helicase inhibition assay; at 20 µM; hits give high values

Chain of Large T antigen (Simian virus 40) (P03070 whole entry, looked up): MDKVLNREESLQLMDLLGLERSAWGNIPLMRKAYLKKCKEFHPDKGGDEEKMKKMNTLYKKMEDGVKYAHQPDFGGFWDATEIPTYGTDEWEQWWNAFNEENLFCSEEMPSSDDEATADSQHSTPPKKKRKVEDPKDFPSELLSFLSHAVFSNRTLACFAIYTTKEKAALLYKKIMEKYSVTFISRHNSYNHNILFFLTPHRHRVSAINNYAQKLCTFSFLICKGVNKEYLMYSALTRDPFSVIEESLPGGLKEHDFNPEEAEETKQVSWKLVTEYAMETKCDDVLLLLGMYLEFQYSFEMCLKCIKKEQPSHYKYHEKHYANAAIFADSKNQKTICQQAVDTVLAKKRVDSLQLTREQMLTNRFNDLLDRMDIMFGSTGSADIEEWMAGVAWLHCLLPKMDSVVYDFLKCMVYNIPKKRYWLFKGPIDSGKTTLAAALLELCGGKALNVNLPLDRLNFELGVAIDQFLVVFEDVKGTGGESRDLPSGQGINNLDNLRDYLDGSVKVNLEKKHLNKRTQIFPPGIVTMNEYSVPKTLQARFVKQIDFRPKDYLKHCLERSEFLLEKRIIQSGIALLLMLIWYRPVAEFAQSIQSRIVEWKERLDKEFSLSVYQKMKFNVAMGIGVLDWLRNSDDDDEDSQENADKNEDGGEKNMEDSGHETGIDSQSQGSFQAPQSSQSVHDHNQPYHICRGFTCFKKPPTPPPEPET

inhibition, inactive:
Cc1ccc(C)c(NS(=O)(=O)c2ccc(OCC(=O)N3CCOCC3)cc2)c1 4.78%
COc1cc(C(=S)N2CCCCC2)ccc1O 29.3%
COc1cc(C(=O)OCCN2CCCCC2)ccc1O 29.6%
O=C(NCCOc1ccccc1)C1CCC(=O)N(CCc2ccccn2)C1 (stereo not drawn) 5.44%
CN(C)c1ccc(C2/C(=C(/O)c3ccc(Br)cc3)C(=O)C(=O)N2C)cc1 (stereo not drawn) 8.15%
CC(C)C[C@H](NC(=O)[C@@H]1Cc2c([nH]c3ccccc23)C2c3ccccc3C(=O)N21)C(=O)NCC1CCCO1 (stereo partly drawn) 8.64%
O=C1OCC/C1=C\c1ccccc1 6.44%
Cc1ccc(/C=C2\CCOC2=O)cc1 10.9%
CC(NC(=O)c1cc(S(=O)(=O)N2CCCC2)cn1C)c1ccccc1 (stereo not drawn) 5.41%
CN1C(C(=O)NCCc2cccs2)CC2Cn3c(nc4ccccc43)C21 (stereo not drawn) 21.1%
Cc1ccc2cc3c(N)c4c(C)ccc(C)c4nc3nc2c1 1.71%
CCc1ccc2nc3nc(C)cc(C)c3c(N)c2c1 17.6%
CC1(C)Cc2nc3n[nH]c(N)c3cc2CO1 -1.93%
CCc1ccc2nc(N)sc2c1 9.15%
Cc1cc2cc3c(=O)[nH]c(=O)[nH]c3nc2cc1C -1.5%
Nc1[nH]nc2nc3ccccc3cc12 36%
CCn1cc(CNC(=O)c2cc(-c3ccccc3OC)nc3ccccc23)c(C)n1 4.15%
O=C(c1ccc(Cl)cc1)c1oc2ccccc2c1CS(=O)(=O)c1ccccc1 1.36%
c1ccc(Oc2ccc3ccccc3n2)cc1 7.16%
COc1ccc(N(CC(=O)N2CCOCC2)S(C)(=O)=O)cc1OC 4.22%
CCCCn1c(=O)[nH]c(=O)c2c(C(=O)OCC)cc(-c3cccs3)nc21 4.89%
Cc1cc(NC(=O)c2cc(C(C)C)on2)nn1Cc1ccc(Cl)cc1 -0.65%
COC(=O)c1[nH]c2cccc(OC)c2c1NC(=O)CCN1CCSCC1 2.77%
CCN(CC)C(=O)C1CCC(CNS(=O)(=O)c2cccc3nsnc23)CC1 (stereo not drawn) 5.44%
COc1ccccc1C(=O)NCCC(=O)Nc1nc2ccccc2[nH]1 10.6%
CCOC(=O)/C(C#N)=C1/C(=O)N(Cc2ccccc2)c2ccccc21 11%
CCCCN1C(=O)/C(=C(/C#N)C(=O)N2CCCC2)c2ccccc21 7.04%
O=C(CN1C(=O)C2CCCCC2C1=O)Nc1nc(-c2ccc(F)cc2)cs1 (stereo not drawn) 12.1%
COc1ccc(Nc2cccc(Cl)c2)c(C(=O)O)c1 33.4%
COc1ccc(Nc2ccccc2C(=O)O)cc1 31.6%
COc1ccc(/C=N/Nc2nc(=O)[nH]nc2C)cc1OC 13.7%
COc1cc(/C=N/Nc2nc(C)cc(=O)[nH]2)ccc1O 35.4%
COc1cc(/C=N/Nc2ccccn2)cc(OC)c1O 29.8%
COc1ccc(/C=N/Nc2ccccn2)cc1OC 9.61%
Cn1c(N/N=C\c2cccc(O)c2)cc(=O)n(C)c1=O -5.57%
COc1ccc(/C=N/Nc2ccccn2)cc1O 36.9%
COc1ccc(/C=N/Nc2cc(=O)n(C)c(=O)n2C)cc1OC 9.25%
COc1cc(/C=N/Nc2ccc(C(=O)O)cc2)ccc1O 29.4%
CC(=O)c1sc(NC(=O)COc2ccccc2)nc1C 3.21%
CC(C)CCNC(=O)C(=O)Nc1cc2c3c(c1)CCC(=O)N3CCC2 -2.67%
COC(=O)c1ccc(CNC(=O)C23CC4CC(CC(C4)C2)C3)cc1 -3.62%
CCCCc1oc2c(c(=O)c1C)C(=O)CC(c1ccccc1)C2 (stereo not drawn) 4.52%
CCC(=O)N1CCN(c2ccc(NC(=O)c3ccc(C#N)cc3F)cc2Cl)CC1 6.06%
CCc1ccc(NC(=O)C(=O)N/N=C(\C)CC(=O)Nc2ccccn2)cc1 11.4%
CCC(NC(=O)c1ccc(C#CC2(O)CCCCC2)cc1)C(=O)O (stereo not drawn) 8.73%
COc1ccc(/C=N/Nc2cc(C)nc3c(C)cccc23)cc1 4.3%
COc1cc(/C=N/Nc2ccccc2)ccc1O 27.7%
COc1cc(/C=N/Nc2nn3cnnc3c3ccccc23)ccc1O 8.69%
COc1cccc2c(N/N=C/c3ccccc3)cc(C)nc12 4.18%
COc1ccc(OC)c(/C=N/Nc2nncn2/N=C/c2cc(OC)ccc2OC)c1 12.7%
COc1ccc(/C=N/NC2=NCCCCC2)cc1 -2.48%
Oc1ccc(/C=N/NC2=NCCCCC2)cc1 25.1%
CCc1nnc(N/N=C/c2ccc(O)c(OC)c2)n1N 38%
CCc1ccc(NC(=O)C2CCN(S(=O)(=O)c3ccc4c(c3)N(C(C)=O)CCO4)CC2)cc1 -0.74%
Cc1ccc(S(=O)(=O)NCCCN2CCCC2)cc1 13.3%
c1ccc(CNc2nc3ccccc3n2CCN2CCOCC2)nc1 7.87%
Cc1ccc(NC(=O)c2nc[nH]c2C(=O)N2CCC(C)CC2)cc1 9.16%
O=C(Cn1nc(-c2cccs2)ccc1=O)Nc1ccc(Br)cc1 3.47%
O=C1CC(C(=O)Nc2ccc(Cl)cc2[N+](=O)[O-])C2(CCCCC2)O1 (stereo not drawn) 6.86%
COc1ccccc1OCc1nn[nH]n1 11.9%
CCC1CCCCN1CCCNC(=O)c1cc2c(=O)[nH]c3ccccc3c2n1C (stereo not drawn) 8.49%
O=C(Nc1c(Cl)cc(Cl)cc1-c1nc2ccccc2s1)c1ccc(Br)o1 6.8%
COC(CN(C)C(=O)c1ccc(CS(=O)(=O)c2ccccc2C)o1)OC 6.06%
Cc1nnc(-c2ccccc2)c[n+]1[O-] 2.44%
Oc1c(Br)cc(/C=N/n2c(-c3ccccc3)n[nH]c2=S)c(O)c1Br 30.1%
Oc1c(Br)cc(/C=N/n2c(-c3ccccc3)n[nH]c2=S)cc1Br 29.7%
CCOC(=O)N/N=C(/C)c1ccc(N2C(=O)C3CCCCC3C2=O)cc1 (stereo not drawn) 11.8%
O=C(O)c1ccc(N(Cc2ccccc2)S(=O)(=O)c2ccccc2)cc1 1.43% and 0.12%
CN(C[C@H](Cc1ccccc1)N(C[C@H](Cc1ccccc1)N(CCc1cc(C(F)(F)F)cc(C(F)(F)F)c1)N=O)N=O)N=O 0.235%
N#Cc1ccsc1NC(=O)CN1CCN(c2ccccc2)CC1 9.52%
Cc1c(NC(=O)CN2CCN(c3ccc(F)cc3)CC2)c(=O)n(-c2ccccc2)n1C 6.05%
CCC(=O)c1ccc(OCC(=O)OCC(=O)Nc2c(C)n(C)n(-c3ccccc3)c2=O)cc1 12.3%
O=C(CN1CCN(c2ccccc2)CC1)Nc1ccc2c(c1)OCCO2 -0.06%
COc1ccc(N2CCN(CC(=O)Nc3sccc3C#N)CC2)cc1 8.41%
Cc1cc(C)cc(OCC(=O)OCC(=O)Nc2c(C)n(C)n(-c3ccccc3)c2=O)c1 15.2%
Cc1c(NC(=O)CN2CCN(c3ccccc3)CC2)c(=O)n(-c2ccccc2)n1C 3.86%
O=C(CN1CCN(c2ccc(F)cc2)CC1)Nc1ccc2c(c1)OCCO2 8.68%
CCOc1ccc(C2/C(=C(/O)c3ccc4c(c3)CC(C)O4)C(=O)C(=O)N2CCCn2ccnc2)cc1OCC (stereo not drawn) 2.21%
Cc1ccsc1/C=N/NC(=O)c1cccnc1 10.3%
COc1cccc(N/C=C/C(=O)c2ccc(OC)c(OC)c2)c1 15.6%
Cc1cc(NC(=O)c2ccc3c(c2)C(=O)N(C)C3=O)no1 21.4%
COc1ccccc1C(=O)Nc1cccc2c1CCCC2 3.42%
Cc1cc(CNC(=O)CCc2nnc(CCCc3ccccc3)o2)nn1C 23%
Cc1cccc(N(CC(=O)NCc2ccc3c(c2)OCO3)C(=O)CCC(=O)Nc2ccccn2)c1 3.36%
c1ccc(OCCOCCSc2ncccn2)cc1 3.66%
COc1cccc(-c2ccc3nnc(SCC(=O)N4CCOCC4)n3n2)c1 8.56%
COc1cc(OC)c(C(=O)OCC(=O)N2CCOCC2)cc1OC -1.18%
CC(C)(C)NC(=O)NC(=O)CN1CCN(c2ccccc2)CC1 -1%
COc1ccc(N2CCN(CC(=O)NC(=O)NC(C)(C)C)CC2)cc1 22.3%
COc1ccc(N2CCN(CC(=O)Nc3cc(C)on3)CC2)cc1 12.3%
CC(=O)c1ccc(N2CCN(CC(=O)Nc3cc(C)on3)CC2)cc1 11.5%
CCCN(CC(=O)Nc1ccc(Cl)cc1Cl)Cc1cc(=O)n2ccsc2n1 -0.76%
COc1ccc(C(=O)NCc2nnc(SCC(=O)Nc3nnc(C)s3)o2)cc1 11.2%
Cc1ccc(S(=O)(=O)NCC(=O)N(CC(=O)NC2CCCC2)c2ccc3c(c2)OCCO3)cc1 6.71%
CCOc1c(C)cnc2c1c(=O)n(Cc1c(F)cccc1Cl)c(=O)n2C 18.6%
CCOc1ccc(N2C(N)=NC(N)=NC2(C)C)cc1 2.99%
COc1ccc(N2Nc3n[nH]c(N)c3N2)cc1 34.9%
COc1ccc(NC2=CC(c3ccc(OC)cc3)N(c3ccc(OC)cc3)C2=O)cc1 (stereo not drawn) 11.9%
